In PubChem BioAssay (NCATS):
Where “and” joins values, the source holds several entries; their conditions need not be identical. Identical values can stand only once. Starred links: 1 amine or outer side, 2 acyl side, 3 side chain; linkers in the order of their positions; H or OH if unused. Positions of bridges follow the written chain, without caps; N, C: chain ends. Non-standard residues stand in square brackets, D forms with d. Residues, ends and D or L forms follow the SMILES beside them. Chains are numbered I, II in the order given. Actinocin(9to1) = Cc1c2oc3c(C)ccc(C(=O)[*:1])c3nc-2c(C(=O)[*:2])c(N)c1=O; NMeV = CN[CH](C(=O)O)C(C)C; Sar = CNCC(=O)O

Assay: qHTS profiling of the MIPE4 collection as inhibitors of Plasmodium falciparum (DD2) proliferation (AID 743345)
Conditions: P. falciparum Dd2 in erythrocytes, SYBR Green DNA, 72 h; at 28.5 µM (top of the series) unless noted
Description: Plasmodium falciparum is a virulent malarial parasite that kills 1-2 million people worldwide each year. Transmitted by mosquitoes, the sporozoite form of the parasite enters the blood stream to infect hepatocytes, where they become merozoites that infect red blood cells (erythrocytes). Within erythrocytes, merozoites begin a […] cycle of growth and division, after which the parasite is released to infect new red blood cells. Gametocytes, which form within erythrocytes as well, circulate in the bloodstream and are ingested by the mosquito, thereby completing the life cycle. To profile malarial isolates for differential chemical responses and to identify inhibitors of malarial growth, an assay that measures P. falciparum growth and replication within erythrocytes was employed. This assay uses a DNA binding fluorescent dye (SYBR Green) to detect parasite DNA following cell lysis. Because mature erythrocytes lack DNA, only Plasmodium-derived DNA is detected.
The SYBR Green viability assay was adapted from a method described previously (Plouffe et al., 2008). For screening 3 ul culture medium was dispensed into 1536 well black clear bottom plates (Aurora Biotechnologies) using a Multidrop Combi (Thermo Fisher Scientific Inc.), 23 nL compounds in DMSO were added by a pin tool (Kalypsys), and 5 ul of erythrocytes infected with P. falciparum (0.3% parasitemia, 2.5% hematocrit final concentration) were added. The plates were incubated at 37 C in a humidified incubator in 5% CO2 for 72 h, and 2 ul lysis buffer (20 mM Tris HCl, 10 mM EDTA, 0.16% saponin, 1.6% triton X, 10X SYBR Green I supplied as 10,000X […] by Invitrogen) was added to each well. The plates were mixed for 25 sec with gentle shaking and incubated overnight at room temperature in the dark. The following morning, fluorescence intensity at 485(14) nm excitation and 535(25) nm emission wavelengths was measured on an EnVision (Perkin Elmer) plate reader. Plate reads were normalized relative to the control inhibitor (0.29 uM artemisinin) and vehicle (DMSO) wells present on each plate and then corrected by an algorithm using vehicle-only control plates at the beginning and end of the compound plate stack.

Row | Compound | parasite growth remaining, % of DMSO control (lower = more inhibition)
1 | C[C@]12C=CC(=O)N[C@@H]1CC[C@H]1[C@H]3CC[C@@H](C(=O)Nc4cc(C(F)(F)F)ccc4C(F)(F)F)[C@@]3(C)CC[C@@H]12 | 9.12%
2 | O=[N+]([O-])c1cn2c(n1)OC[C@@H](OCc1ccc(OC(F)(F)F)cc1)C2 | 99.7% and 101%
3 | CC(C)c1cc(C(C)C)c(CC(=O)NS(=O)(=O)Oc2c(C(C)C)cccc2C(C)C)c(C(C)C)c1 | 89.6%
4 | C[N+](C)([O-])CCNc1ccc(NCC[N+](C)(C)[O-])c2c1C(=O)c1c(O)ccc(O)c1C2=O | 13.5%
5 | COc1ccc([C@@H]2CNC(=O)C2)cc1OC1CCCC1 | 96.4%
6 | CCc1c(O)cc(O)c(C(=O)c2ccc(OCCN3CCOCC3)c(OC)c2)c1CC(=O)N(CCOC)CCOC | 12.7%
7 | Cc1cnc(NC(=O)Nc2cc(Br)c(C)cc2OC[C@@H]2CNCCO2)cn1 | 7.73%
8 | COC1=C2C[C@@H](C)C[C@H](OC)[C@@H](O)[C@@H](C)C=C(C)[C@H](OC(N)=O)[C@@H](OC)C=CC=C(C)C(=O)NC(=CC1=O)C2=O | 5.64%
9 | CC(C)c1cnn2c(NCc3ccccc3)cc(NCCCCCCN)nc12 | 12.1%
10 | Cc1coc2c1C(=O)C(=O)c1c-2ccc2c(C)cccc12 | 19.5%
11 | FC(F)(F)c1ccc(Nc2nc3ccc(Oc4ccnc(-c5ncc(C(F)(F)F)[nH]5)c4)cc3[nH]2)cc1 | 48.6%
12 | CC[C@H]1OC(=O)[C@H](C)[C@@H](O[C@H]2C[C@@](C)(OC)[C@@H](O)[C@H](C)O2)[C@H](C)[C@@H](O[C@@H]2O[C@@H](C)C[C@H](N(C)C)[C@@H]2O)[C@](C)(O)C[C@@H](C)C(=O)[C@H](C)[C@@H](O)[C@]1(C)O | 75%
13 | CCOC(=O)C1=C(C)NC(=S)NC1c1cccc(O)c1 (stereo not given) | 93.6%
14 | CN(C)CC[C@H](c1ccc(Cl)cc1)c1ccccn1 | 57%
15 | Oc1ccc([C@@H]2Oc3ccc(O)cc3[C@@H]3CCC[C@@H]32)cc1 | 90.8%
16 | CCC(C=C[C@@H]1OC(=O)C=C[C@H]1C)=C[C@H](C)CC=CC(C)=C[C@@H](C)C(=O)[C@@H](C)[C@H](O)[C@@H](C)CC(C)=CC(=O)O | 97.4% [at 1.06 µM]
17 | CC(=O)OCC(=O)[C@@]1(O)CC[C@H]2[C@@H]3CCC4=CC(=O)CC[C@]4(C)[C@@H]3C(=O)C[C@@]21C | 93.2%
18 | C[C@H]1O[C@H](O[C@H]2[C@H](O)[C@@H](O)[C@@H](O[C@H]3[C@H](O)[C@@H](O)C(O)O[C@H]3CO)O[C@H]2CO)[C@H](O)[C@@H](O)[C@H]1N[C@H]1C=C(CO)[C@@H](O)[C@H](O)[C@@H]1O (stereo not given in full) | 127%
19 | COc1ccc(C(C)=O)c(O)c1 | 98.8%
20 | COc1cccc2c1C(=O)c1c(O)c3c(c(O)c1C2=O)C[C@@](O)(C(=O)CO)C[C@H]3O[C@H]1C[C@H](N)[C@H](O)[C@H](C)O1 | 5.82%

Row | Compound | parasite growth remaining, % of DMSO control (lower = more inhibition)
21 | O=C1NC(=O)C(=Cc2ccc3nccc(-c4ccncc4)c3c2)S1 | 7.95%
22 | CC(C)(O)[C@H]1CC[C@@](C)([C@H]2[C@@H](O)C[C@@]3(C)[C@@H]4C[C@H](O[C@@H]5O[C@H](CO)[C@@H](O)[C@H](O)[C@@H]5O)[C@H]5C(C)(C)[C@@H](O[C@@H]6OC[C@@H](O)[C@H](O)[C@@H]6O)CC[C@@]56C[C@@]46CC[C@]23C)O1 | 135%
23 | CCCCCCCCCCCCc1ccc(S(=O)(=O)Nc2nncs2)cc1 | 92.3%
24 | Cn1cnc(=N)c2[nH]cnc21 | 6.87%
25 | NC(=O)c1ncn([C@@H]2O[C@H](CO)[C@@H](O)[C@@H]2O)c1N | 91.5%
26 | OCc1ccccc1O[C@@H]1O[C@H](CO)[C@H](O)[C@H](O)[C@H]1O | 96.7%
27 | C=Cc1c(C)c2cc3nc(cc4[nH]c(cc5nc(cc1[nH]2)C(C)=C5CCC(=O)O)c(CCC(=O)OC)c4C)[C@@]1(C)C3=CC=C(C(=O)OC)[C@H]1C(=O)OC | 5.89%
28 | O=C1CSC(=O)N1C(CCc1ccncc1)COc1ccc(-c2cccc([N+](=O)[O-])c2)cc1 (stereo not given) | 49.4%
29 | Cc1c2oc3c(C)ccc(C(=O)NC4C(=O)NC(C(C)C)C(=O)N5CCCC5C(=O)N(C)CC(=O)N(C)C(C(C)C)C(=O)OC4C)c3nc-2c(C(=O)NC2C(=O)NC(C(C)C)C(=O)N3CCCC3C(=O)N(C)CC(=O)N(C)C(C(C)C)C(=O)OC2C)c(N)c1=O (stereo not given) (I: TVP[Sar][NMeV] / II: TVP[Sar][NMeV]; ester I:1-I:C, II:1-II:C; linker I:N-II:N via Actinocin(9to1); configuration not given here) | 3.9%
30 | O=C1NC(O)CCN1[C@@H]1O[C@H](CO)[C@H](O)[C@H]1O (stereo not given in full) | 97.8%
31 | CC(=O)NCC(=O)N1[C@H]2CC[C@H]1c1cc(Nc3ncc(C(F)(F)F)c(NC4CCC4)n3)ccc12 | 15.3%
32 | Cc1nc(NC(=O)N2CCC[C@@H]2C(N)=O)sc1-c1ccnc(C(C)(C)C(F)(F)F)c1 | 36.1%
33 | O=C(CN1C(=O)C2(CCCC2)NC[C@H]1c1cc(F)cc(F)c1)Nc1ccc2c(c1)C[C@@]1(C2)C(=O)Nc2ncccc21 | 86.9%
34 | CC(C)C[C@H](NC(=O)CNC(=O)c1cc(Cl)ccc1Cl)B1OC(=O)CC(CC(=O)O)(C(=O)O)O1 (stereo not given in full) | 7.15%
35 | CCOC(=O)C=C[C@H](C[C@@H]1CCNC1=O)NC(=O)[C@@H](CC(=O)[C@@H](NC(=O)c1cc(C)on1)C(C)C)Cc1ccc(F)cc1 | 98.4%
36 | Oc1ccc(-c2ccc(-c3cc(Nc4cccc(CNC5CC5)c4)n[nH]3)cc2)c(O)c1 | 13.4%
37 | CCNC(=O)Nc1ccc(-c2nc3c(c(N4CCOC[C@H]4C)n2)CCN(C2COC2)C3)cc1 | 87.1%
38 | CC(C=CC1=C(C)CCCC1(C)C)=CC=CC(C)=CC(=O)Nc1ccc(O)cc1 | 6.69% [at 57.5 µM]
39 | COc1cc2c(cc1OC)[C@@H]1C(=O)c3ccc4c(c3O[C@@H]1CO2)C=CC(C)(C)O4 | 91.2%
40 | c1cncc(CN2CCC(n3ncc4c(N5CCOCC5)nc(-c5ccc6[nH]ccc6c5)nc43)CC2)c1 | 6.76%
